The results in this text go back to PubChem BioAssay.

Experiment [1] relates to Plasmodium falciparum Sir2 (PF13_0152, Sir2A). Description: Plasmodium falciparum Sir2A binding compounds – biochemical, small-molecule microarray, 635 nm fluorescence, primary screen (AID 1098).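 Further: score merges spot fluorescence intensity with its signal-to-noise ratio.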 Particulars: fluorescence 635 nm, higher = more signal.
Experiment [2] is described as follows: probe aDKK1 binding to arrayed compounds – biochemical, biotinylated probe, 635/667 nm fluorescence, primary screen (AID 1099).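 Further: score merges 667nm spot fluorescence with signal to noise across triplicate slides.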 The following applies: small-molecule microarray, higher = more signal.
Experiment [3] can be described thus: probe aCHRDL2 binding to arrayed compounds – biochemical, biotinylated probe, 635/667 nm fluorescence, primary screen (AID 1100). Particulars: small-molecule microarray, higher = more signal.
Experiment [4] is described as follows: change in splice reporter luminescence, either direction, cell-based, HEK293, spliceosome inhibition project, primary screen (AID 1101).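 Further: HEK293 cells carrying a splicing-competent luciferase reporter gene; test concentration not given here.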 Particulars: HEK293 splicing luciferase reporter, 24 h, higher = more signal, called active from +8 up or from −8 down.
Experiment [5] concerns the target Fibroblast growth factor 10 (Homo sapiens) (UniProt O15520). Description: compounds binding fibroblast growth factor 10 – biochemical, small-molecule microarray, 635 nm fluorescence, primary screen (AID 1102). Particulars: FGF10 binding, fluorescence 635 nm, higher = more signal.
Experiment [6] has as its system glycogen synthase kinase-3 (GSK3A per assay name; protocol says GSK3B). Description: compounds binding glycogen synthase kinase-3 – biochemical, small-molecule microarray, 635 nm fluorescence, GSK3A, primary screen (AID 1103). Further: the record names both GSK3A and GSK3B. The following applies: fluorescence 635 nm, higher = more signal.
For experiment [7], the target named is Epidermal growth factor receptor (Homo sapiens) (UniProt P00533). Briefly: compounds binding epidermal growth factor receptor – biochemical, small-molecule microarray, 635 nm fluorescence, primary screen (AID 1104).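 Further: score merges 667 nm emission intensity with spot signal to noise over triplicate slides.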 The following applies: EGFR binding, higher = more signal.
The target of experiment [8] is Follistatin-related protein 3 (Homo sapiens) (UniProt O95633). Description: compounds binding follistatin-related protein 3 – biochemical, small-molecule microarray, 635 nm fluorescence, primary screen (AID 1105).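 Further: score merges emission near 667 nm and signal to noise per printed spot across three slides.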 The following applies: FSTL3 binding, higher = more signal.
In experiment [9] the target is Dickkopf-related protein 1 (Homo sapiens) (UniProt O94907). Description: small molecules binding DKK1 protein – biochemical, small-molecule microarray, 635 nm fluorescence scan, primary screen (AID 1106).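 Further: score merges emission near 667 nm with signal to noise over three replicate slides.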 The following applies: higher = more signal.
The test system of experiment [10] is Inhibin beta A chain (activin A). Description: small molecules binding activin A – biochemical, small-molecule microarray, 635 nm fluorescence scan, primary screen (AID 1107).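 Further: mouse activin A protein probed at 4.33 µg/mL on printed slides; score merges bound-protein fluorescence near 667 nm with spot signal-to-noise.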 The following applies: INHBA, higher = more signal.
Experiment [11] relates to Human papillomavirus type 1a protein E7 (residues 44-93). Briefly: small molecules binding HPV E7 44-93 – biochemical, small-molecule microarray, residues 44-93, 635 nm fluorescence, primary screen (AID 1108).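 Further: E7 fragment applied at 1 µg/mL in TBST for 1 h at 4 C; score combines spot fluorescence with its signal to noise ratio.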 The following applies: fluorescence 635 nm, higher = more signal.
Experiment [12] is described as follows: hepatitis C replication reporter changes, two-sided – Huh7 cells, luciferase reporter, HCV replication inhibitor project, primary screen (AID 1109).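 Further: huh7 hepatoma cells harbouring a luciferase neomycin HCV replicon reporter; luciferase luminescence as measure of HCV replicon replication; test concentration not given here.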 Particulars: Huh7 HCV replicon luciferase reporter, 48 h; higher = more signal. On the technique in general: A reporter such as luciferase makes a cellular process visible.
The target in experiment [13] is Left-right determination factor 2 (Homo sapiens) (UniProt O00292). Description: small molecules binding LEFTY2 protein – biochemical, small-molecule microarray, 635 nm fluorescence scan, primary screen (AID 1110). The following applies: higher = more signal.
Experiment [14] deals with Calmodulin-1 (Homo sapiens) (UniProt P0DP23). Description: small molecules binding calmodulin-1 with EGTA – biochemical, small-molecule microarray, Cy5-labelled CALM1, profiling panel (AID 1111).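 Further: labelled calmodulin applied in Tris saline Tween buffer holding calcium plus EGTA and DTT.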 Particulars: Cy5-CALM1 binding fluorescence, higher = more signal.
For experiment [15] the target is unchanged. Briefly: small molecules binding Ca-loaded calmodulin-1 – biochemical, small-molecule microarray, Cy5-labelled CALM1, plus calcium, artefact control for SMM control-protein annotation, profiling panel (AID 1112).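 Further: score merges spot fluorescence with signal to noise from triplicate slides.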 The following applies: Cy5-CALM1 binding fluorescence, higher = more signal.
Experiment [16] in a line: probe aWnt5a binding to arrayed compounds – biochemical, biotinylated probe, 635/667 nm fluorescence, primary screen (AID 1113).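 Further: score merges 667 nm fluorescence intensity with signal-to-noise per printed feature.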 The following applies: small-molecule microarray, higher = more signal.
A short description of experiment [17]: probe aShh binding to arrayed compounds – biochemical, biotinylated probe, 635/667 nm fluorescence, primary screen (AID 1114).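 Further: probe is biotin-labelled aShh protein from a stem cell growth factor screen; measures binding of labelled protein to compounds printed on the slide; score merges feature fluorescence at 667 nm with signal-to-noise.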 Particulars: small-molecule microarray, higher = more signal.
A short description of experiment [18]: probe aNog binding to arrayed compounds – biochemical, biotinylated probe, 635/667 nm fluorescence, primary screen (AID 1115).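 Further: probe is biotinylated aNog protein used at 0.15 µg/mL for 1 h at 4 C; z-score combines 667 nm fluorescence of each spot with its signal to noise.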 Particulars: small-molecule microarray, higher = more signal.
The target of experiment [19] is Torsin-1A-interacting protein 1 (Homo sapiens) (UniProt Q5JTV8). Briefly: compound microarray binding of lysate hLAP1 – cell lysate, small-molecule microarray, COS7 lysate, 635/667 nm fluorescence, primary screen (AID 1116). The following applies: 635 nm fluorescence, higher = more signal.
Experiment [20] addresses Alpha-bungarotoxin (Bungarus multicinctus) (UniProt P60615). Description: compounds binding labelled alpha-BTX control protein – biochemical, small-molecule microarray, Alexa647 label, 635/667 nm fluorescence, artefact control for SMM control protein annotation, profiling panel (AID 1117). Particulars: alpha-BTX-A647 binding fluorescence, higher = more signal.

Calls of active or inactive are those of the source.

Chain of Fibroblast growth factor 10 (Homo sapiens) (O15520 whole entry, looked up): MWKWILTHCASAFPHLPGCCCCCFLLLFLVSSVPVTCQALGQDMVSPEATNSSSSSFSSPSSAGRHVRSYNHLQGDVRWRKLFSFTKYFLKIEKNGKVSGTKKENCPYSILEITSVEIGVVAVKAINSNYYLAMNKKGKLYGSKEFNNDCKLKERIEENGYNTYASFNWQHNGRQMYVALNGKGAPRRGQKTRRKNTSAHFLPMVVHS
Chain of Alpha-bungarotoxin (Bungarus multicinctus) (P60615 whole entry, looked up): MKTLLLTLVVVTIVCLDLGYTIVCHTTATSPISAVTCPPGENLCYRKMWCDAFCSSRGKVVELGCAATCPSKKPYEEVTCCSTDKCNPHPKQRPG
Chain of Follistatin-related protein 3 (Homo sapiens) (O95633 whole entry, looked up): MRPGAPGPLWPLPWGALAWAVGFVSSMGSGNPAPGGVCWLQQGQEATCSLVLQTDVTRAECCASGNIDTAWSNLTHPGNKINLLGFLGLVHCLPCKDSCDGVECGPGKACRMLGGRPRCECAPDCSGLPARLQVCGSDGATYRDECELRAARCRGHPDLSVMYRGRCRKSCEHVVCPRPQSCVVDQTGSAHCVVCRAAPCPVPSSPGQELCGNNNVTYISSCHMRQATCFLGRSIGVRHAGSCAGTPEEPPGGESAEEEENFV
Chain of Epidermal growth factor receptor (Homo sapiens) (P00533 whole entry, looked up): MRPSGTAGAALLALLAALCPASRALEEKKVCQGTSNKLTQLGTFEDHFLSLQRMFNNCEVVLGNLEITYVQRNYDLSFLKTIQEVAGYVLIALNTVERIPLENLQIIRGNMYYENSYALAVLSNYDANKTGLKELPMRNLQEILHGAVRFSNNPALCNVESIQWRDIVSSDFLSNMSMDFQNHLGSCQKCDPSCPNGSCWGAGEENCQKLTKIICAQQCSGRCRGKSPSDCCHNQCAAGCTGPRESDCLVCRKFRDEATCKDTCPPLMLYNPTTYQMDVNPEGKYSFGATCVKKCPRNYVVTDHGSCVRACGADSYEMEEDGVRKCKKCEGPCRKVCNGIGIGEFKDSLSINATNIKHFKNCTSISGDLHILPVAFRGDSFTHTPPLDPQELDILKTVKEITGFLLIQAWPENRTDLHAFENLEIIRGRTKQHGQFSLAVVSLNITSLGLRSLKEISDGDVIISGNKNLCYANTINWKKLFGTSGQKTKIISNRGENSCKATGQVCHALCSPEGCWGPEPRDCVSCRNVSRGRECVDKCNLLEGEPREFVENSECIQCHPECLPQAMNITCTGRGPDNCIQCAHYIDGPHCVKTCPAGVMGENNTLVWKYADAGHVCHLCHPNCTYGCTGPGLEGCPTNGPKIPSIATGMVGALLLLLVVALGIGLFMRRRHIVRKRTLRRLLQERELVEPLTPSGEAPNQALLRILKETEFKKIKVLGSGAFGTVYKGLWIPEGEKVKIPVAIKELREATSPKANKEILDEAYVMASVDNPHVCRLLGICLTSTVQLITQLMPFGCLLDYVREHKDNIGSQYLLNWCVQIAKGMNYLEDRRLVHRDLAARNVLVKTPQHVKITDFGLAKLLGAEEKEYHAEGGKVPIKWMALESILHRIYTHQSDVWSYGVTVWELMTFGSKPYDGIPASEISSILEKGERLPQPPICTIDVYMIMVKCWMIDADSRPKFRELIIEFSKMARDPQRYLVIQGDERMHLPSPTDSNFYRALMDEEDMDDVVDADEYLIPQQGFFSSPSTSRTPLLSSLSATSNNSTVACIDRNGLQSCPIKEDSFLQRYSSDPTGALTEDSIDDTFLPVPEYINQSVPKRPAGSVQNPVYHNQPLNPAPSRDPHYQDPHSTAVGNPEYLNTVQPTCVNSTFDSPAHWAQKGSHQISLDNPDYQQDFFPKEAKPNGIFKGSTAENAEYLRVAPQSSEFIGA
Chain of Torsin-1A-interacting protein 1 (Homo sapiens) (Q5JTV8 whole entry, looked up): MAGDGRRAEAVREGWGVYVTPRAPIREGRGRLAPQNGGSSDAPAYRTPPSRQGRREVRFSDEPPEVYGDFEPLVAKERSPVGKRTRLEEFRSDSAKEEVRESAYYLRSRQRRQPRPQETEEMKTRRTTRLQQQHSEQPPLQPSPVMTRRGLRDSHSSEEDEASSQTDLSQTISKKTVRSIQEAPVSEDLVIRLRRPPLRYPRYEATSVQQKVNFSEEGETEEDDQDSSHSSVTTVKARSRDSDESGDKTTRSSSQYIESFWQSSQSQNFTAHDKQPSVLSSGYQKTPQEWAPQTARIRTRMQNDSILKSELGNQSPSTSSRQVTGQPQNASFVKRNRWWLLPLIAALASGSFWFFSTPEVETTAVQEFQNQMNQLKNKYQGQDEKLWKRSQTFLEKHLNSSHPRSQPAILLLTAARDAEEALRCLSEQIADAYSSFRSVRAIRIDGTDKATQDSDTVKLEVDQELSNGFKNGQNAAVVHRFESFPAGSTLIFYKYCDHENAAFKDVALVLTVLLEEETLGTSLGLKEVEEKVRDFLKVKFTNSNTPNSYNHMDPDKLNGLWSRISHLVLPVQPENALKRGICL
Chain of Left-right determination factor 2 (Homo sapiens) (O00292 whole entry, looked up): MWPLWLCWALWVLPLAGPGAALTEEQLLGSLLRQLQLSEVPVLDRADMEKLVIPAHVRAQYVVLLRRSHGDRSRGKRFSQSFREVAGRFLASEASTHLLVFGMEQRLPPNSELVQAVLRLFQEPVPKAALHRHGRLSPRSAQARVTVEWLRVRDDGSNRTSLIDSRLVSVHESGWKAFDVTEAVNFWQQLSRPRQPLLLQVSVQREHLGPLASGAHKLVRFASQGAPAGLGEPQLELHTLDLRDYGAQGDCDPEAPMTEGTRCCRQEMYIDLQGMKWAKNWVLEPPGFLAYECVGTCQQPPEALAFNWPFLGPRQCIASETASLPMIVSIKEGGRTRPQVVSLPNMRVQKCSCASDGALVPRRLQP
Chain of Dickkopf-related protein 1 (Homo sapiens) (O94907 whole entry, looked up): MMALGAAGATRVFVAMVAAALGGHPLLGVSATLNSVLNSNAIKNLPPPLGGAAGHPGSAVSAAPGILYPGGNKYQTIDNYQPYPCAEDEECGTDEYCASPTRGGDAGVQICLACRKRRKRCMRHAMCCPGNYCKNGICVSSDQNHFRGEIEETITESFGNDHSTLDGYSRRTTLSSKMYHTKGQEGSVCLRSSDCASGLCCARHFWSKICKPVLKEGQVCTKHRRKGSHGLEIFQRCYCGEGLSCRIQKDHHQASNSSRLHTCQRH

As for `C[C@H]1C2[C@H](Cc3ccccc3)NC(=O)[C@]23C(=O)N[C@H](Cc2ccccc2)C(=O)N2CCC[C@H]2C(=O)NC/C=C\C/C=C/C3[C@@H]2O[C@]12C` (stereo not given in full), the composite z-score in experiment [1] is 0.901; in experiment [2] it was -0.0646; in experiment [3], -0.19; in [5], 0.428; in [6], -0.298; in experiment [7], -0.0282. Further, the composite z-score in experiment [8] was 0.801; in experiment [9], 0.299; in [10] it was 0.946; in [11], -0.355; in experiment [13], 0.203; in [14], -0.404. Moreover, the composite z-score was -0.863 in [15]; -0.0165 in [16]; -0.0146 in experiment [17]; -0.0003 in [18]; 0.0015 in experiment [19]; 1.18 in experiment [20]. The z-score in experiment [4] was -0.925 (inactive); in experiment [12], 0.255.

`O=C1C[C@@](C(=O)NC2CC2)(c2ccc([N+](=O)[O-])cc2)[C@@H](c2ccc(CO)cc2I)N1C1CCCCC1`: the composite z-score in experiment [1] was 1.02; in experiment [2], 0.666; in experiment [3] it was -0.0524; in experiment [5] it was 1.19; in experiment [6], 0.931; in experiment [7], 0.414. Also, the composite z-score came to 1.25 in [8]; 0.486 in experiment [9]; 0.245 in [10]; 1.43 in experiment [11]; 0.434 in experiment [13]; 0.581 in experiment [14]. Also, the composite z-score in [15] was -0.183; in experiment [16], -0.101; in experiment [17], 0.0756; in experiment [18] it was 0.217; in [19] it was 0.388; in experiment [20], 1.24. Also, the z-score is -0.497 (inactive) in [4] and -1.97 in experiment [12].

On to `COCCOC(=O)N1C(=O)[C@@]2(c3cc(C#CCCO)ccc31)[C@H](C(=O)N1CCCCCCC1)[C@H]1C(=O)O[C@H](c3ccccc3)[C@H](c3ccccc3)N1[C@@H]2c1ccc(OCCO)cc1`, for which the composite z-score in [1] was 1.4; in experiment [2], 2.52; in experiment [3], 1.49; in experiment [5], 0.888; in experiment [6], 0.704; in experiment [7], 1.59. In addition, the composite z-score in experiment [8] was 1.55; in [9], 1.63; in experiment [10], 1.67; in experiment [11], 1.39; in [13] it was 1.01; in experiment [14] it was 2.13. Also, the composite z-score in [15] turned out to be 1.05; in experiment [16] it was 0.933; in experiment [17] it was 0.953; in experiment [18], 1.99; in experiment [19], 3.97; in experiment [20], 2.01. The z-score is 0.713 (inactive) in [4] and -0.616 in [12].

As to `COc1ccc(CCNC(=O)[C@@H]2c3ccccc3C(=O)N(Cc3ccccc3Cl)[C@H]2c2ccc(CO)cc2)cc1`, the composite z-score is 0.489 in [1]; 0.235 in experiment [2]; 0.602 in experiment [3]; 0.212 in [5]; 0.412 in [6]; -0.0373 in [7]. Besides, the composite z-score in experiment [8] is -0.182; in [9], 0.0477; in experiment [10], 0.674; in [11] it was 1.07; in [13], 0.147; in experiment [14], -0.0739. The composite z-score is -0.0544 in experiment [15]; -0.152 in experiment [16]; 0.0611 in experiment [17]; 0.395 in [18]; 0.412 in [19]; -0.473 in experiment [20]. In addition, the z-score in [4] was -0.153 (inactive); in experiment [12] it was -1.37.

As to `COC(=O)[C@@]1(Cc2ccc(OC)cc2)[C@H]2c3cc(C(=O)N(C)C)n(C)c3C[C@H]2CN1C(=O)c1ccccc1`, the composite z-score in experiment [1] is 0.843; in [2], 0.928; in [3], 1.28; in experiment [5] it was 0.924; in experiment [6], 0.789; in experiment [7], 0.534. Besides, the composite z-score in experiment [8] is 1.33; in experiment [9] it was -0.105; in experiment [10], 0.511; in experiment [11], 1.45; in experiment [13], -0.239; in experiment [14] it was 2.01. The composite z-score in [15] is 0.749; in experiment [16] it was 0.0337; in experiment [17] it was 0.527; in experiment [18], 2.11; in experiment [19], 1.15; in experiment [20] it was 0.696. For the same compound, the z-score in experiment [4] is -1.96 (inactive); in experiment [12], -2.62.

Take `CC(=O)NCCCC[C@@H]1NC(=O)[C@@H]2C[C@H](C(=O)NCCCCCNC(=O)CS)[C@H](c3cccc(OCCO)c3)N2C1=O`: the composite z-score in experiment [1] is 1.16; in experiment [2], -0.394; in experiment [3] it was -0.155; in experiment [5], 0.0349; in experiment [6] it was -0.0868; in [7], 0.724. The composite z-score in experiment [8] was 1.07; in [9], 1.11; in experiment [10] it was 0.337; in experiment [11], -0.0596; in [13] it was 0.837; in [14] it was -0.646. In addition, the composite z-score is -0.754 in experiment [15]; -0.214 in experiment [16]; -0.0533 in [17]; -0.0533 in experiment [18]; -0.443 in [19]; -0.0629 in [20]. Further, the z-score in experiment [4] was -2.01 (inactive); in experiment [12] it was -0.652.

Take `CC(C)C[C@@H]1NC(=O)[C@H](C(C)C)NC(=O)[C@@]23C(=O)N[C@@H](Cc4ccccc4)C2[C@H](C)[C@@]2(C)O[C@H]2C3/C=C/CC/C=C/CNC1=O` (stereo not given in full): the composite z-score in experiment [1] is 0.26; in experiment [2], -0.189; in experiment [3] it was -0.263; in [5], 1.16; in [6], 0.94; in [7], 0.467. In addition, the composite z-score in experiment [8] was 1.37; in [9], 0.384; in experiment [10], 1.35; in experiment [11], 1.35; in experiment [13], 0.413; in [14], -0.245. In addition, the composite z-score in experiment [15] is -0.736; in experiment [16], -0.117; in [17], -0.283; in experiment [18] it was -0.397; in experiment [19], 0.268; in experiment [20], 0.705. Besides, the z-score in experiment [4] was -0.76 (inactive); in experiment [12] it was -1.41.

Consider `CC(C)C(=C=CC[C@@H](O)c1ccc(OCCO)cc1)C[C@@H](O)c1ccccn1`, for which the composite z-score in experiment [1] is 0.595; in experiment [2] it was -0.0166; in experiment [3], -0.495; in experiment [5] it was 1.6; in [6], 0.854; in [7], 0.124. Besides, the composite z-score in experiment [8] is 1.06; in experiment [9], 1.76; in [10], 0.59; in [11], 0.323; in experiment [13], 1.21; in experiment [14], -0.315. In addition, the composite z-score in experiment [15] is -0.113; in experiment [16], -0.0721; in [17], -0.0709; in experiment [18], -0.0926; in [19], 1.08; in experiment [20], -0.0878. Also, the z-score was 0.106 (inactive) in [4] and -0.218 in experiment [12].
